UGM FP inh: M. tuberculosis UGM enzyme inhibitors, primary screen, biochemical, fluorescence polarization, single point. UDP-galactopyranose mutase (Mycobacterium tuberculosis (strain ATCC 25618 / H37Rv)), …. purified UGM, fluorescence polarization probe displacement. inhibition, % at 10 µM. 320,000 compounds, 0.06% hits. AID 504406, 2011; in the data active means inhibition above about 10%, passing the limit was not always enough
GDH-TPI counter-1: GDH-TPI coupling enzyme inhibitors, primary screen, artefact control for M. tuberculosis FBA inhibitor project, biochemical, absorbance, full deck; GDH-TPI coupled enzyme counterscreen, NADH absorbance; inhibition, % at 4.8 µM; 360,000 compounds, 1.2% hits; AID 588335, 2011; in the data active means inhibition above about 30%;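 further: 0% = DMSO wells and 100% = wells lacking the enzyme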
Rv3671c inh: Rv3671c serine protease inhibitors, primary screen, biochemical, fluorescence polarization, M. tuberculosis H37Rv. inhibition, % at 5.96 µM. 320,000 compounds, 0.048% hits. AID 2606, 2010; in the data active means inhibition above about 38%;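 further: extracellular domain of Rv3671c used as enzyme; 0% = enzyme with DMSO and 100% = no enzyme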
Target sequence (P9WHR9 whole entry, looked up, the tested form may be a part): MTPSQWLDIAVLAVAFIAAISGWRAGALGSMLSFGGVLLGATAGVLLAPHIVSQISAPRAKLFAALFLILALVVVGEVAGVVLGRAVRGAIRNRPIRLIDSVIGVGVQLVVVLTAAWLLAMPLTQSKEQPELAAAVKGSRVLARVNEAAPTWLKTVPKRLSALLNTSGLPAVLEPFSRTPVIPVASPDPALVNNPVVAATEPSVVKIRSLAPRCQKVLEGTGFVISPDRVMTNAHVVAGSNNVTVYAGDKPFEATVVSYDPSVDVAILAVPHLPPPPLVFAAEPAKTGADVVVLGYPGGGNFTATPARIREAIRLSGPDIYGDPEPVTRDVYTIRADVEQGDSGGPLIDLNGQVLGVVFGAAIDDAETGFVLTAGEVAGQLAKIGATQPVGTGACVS
FadD28 binding: inhibitors of FadD28 bisubstrate probe binding, primary screen, biochemical, fluorescence polarization, single point | inhibition, % at 12.5 µM | 360,000 compounds, 0.22% hits | AID 588549, 2011; in the data active means inhibition above about 8.5%, passing the limit was not always enough
Mtb hypoxia inh: PubChem AID 1159583; M. tuberculosis hypoxia-regulated fluorescent reporter, fluorescence; fluorescence inhibition, % (test concentration not listed); 300,000 compounds, 0.1% hits; in the data active means fluorescence inhibition mostly above about 23%, no sharp cut-off; inactive means mostly below about 17%
FBA Mtb inh: Mtb FBA enzyme inhibitors, primary screen, biochemical, fluorescence, strain H37Rv | Fructose-bisphosphate aldolase (Mycobacterium tuberculosis (strain ATCC 25618 / H37Rv)), … | purified M. tuberculosis FBA, fluorescence read-out | inhibition, % at 1 µM | 360,000 compounds, 2.3% hits | AID 588726, 2011;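 further: 0% = vehicle and 100% = reference inhibitor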
Mtb FBA inh conf: M. tuberculosis aldolase blockers, biochemical, fluorescence, strain H37Rv, confirmation; inhibition, % at 1 µM; AID 651616, 2012; 5,600 compounds, 78% hits; shares compounds with FBA Mtb inh; purified M. tuberculosis FBA, fluorescence read-out;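 further: 0% = vehicle wells and 100% = reference inhibitor wells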
GDH-TPI counter-2: GDH-TPI coupling enzyme inhibitors, artefact control for M. tuberculosis FBA inhibitor project, biochemical, fluorescence, high throughput | GDH-TPI coupled enzyme counterscreen | inhibition, % at 1 µM | 5,600 compounds, 81% hits | shares compounds with FBA Mtb inh | AID 652141, 2013; in the data active means inhibition above about 10%
* marks the source's active call; other numbers are inactive results; nt = no result given; + = active, no number. Most compounds without a hit are left out; they make up all but 3.5% or so of the library. Unless noted, no stated cut-off is given here; in the data, active means inhibition above about 27%; inactive means the rest.

SMILES | UGM FP inh | GDH-TPI counter-1 | Rv3671c inh | FadD28 binding | Mtb hypoxia inh | FBA Mtb inh | Mtb FBA inh conf | GDH-TPI counter-2
COc1cc2c(cc1OC)CN(CC(=O)Nc1ccccc1C#N)CC2 | -1 | 1 | -2 | -5 | nt | 65* | 156* | 176*
CC[C@@]1(O)C(=O)OCc2c1cc1n(c2=O)Cc2cc3c(NC(=O)CN)cccc3nc2-1 | -4 | 25 | -3 | -2 | 3 | 66* | 48* | 36*
COc1ccc2cc(-c3ccon3)ccc2c1 | -2 | 6 | 8 | -2 | 2 | 34* | 105* | 99*
c1ccc2c(-c3nc4ccccc4[nH]3)cccc2c1 | nt | 0 | nt | -5 | nt | 107* | 80* | 42*
O=C(Nc1cccc(Cl)c1)Nc1ccccc1C(=O)O | 0 | 20 | -3 | -2 | nt | 79* | + | 195*
CCc1cc(=O)oc2cc(C)cc(OCC(=O)NC(Cc3ccc(Cl)cc3)C(=O)O)c12 (centres undefined) | 1 | 2 | -2 | -4 | nt | 61* | 44* | 43*
Cc1cc(C)c(C)c(S(=O)(=O)Nc2ccccc2C(=O)O)c1C | -1 | -6 | 1 | -9 | -7 | 27* | 21 | 11*
COC(=O)C1=C(c2ccc(C(C)=O)cc2)CC2CCC1N2C(=O)NCc1ccc2c(c1)OCO2 (centres undefined) | nt | nt | nt | nt | 9 | nt | nt | nt
COc1c(Cl)cccc1-c1cn2ccccc2n1 | -2 | 7 | 6 | -2 | 6 | 68* | 6 | 4
O=C(N/N=C/c1c(O)n(CCc2ccc(F)cc2)c(=O)[nH]c1=O)c1ccncc1 | 2 | 21 | -2 | -2 | nt | 3 | nt | nt
CN(CC(=O)Nc1ccc(OC(F)(F)F)cc1)C(=O)Cn1c(=O)cnc2ccccc21 | -1 | 10 | 1 | -1 | -5 | 7 | nt | nt
N#Cc1ccc(C=NNC(=O)c2ccccc2F)cc1 | nt | nt | nt | nt | 8 | nt | nt | nt
COc1ccc2nc3oc(C(=O)NCCCOC(C)C)cc3cc2c1 | 4 | 13 | -6 | -4 | -4 | 111* | 7 | 2
CN1C(=O)C(=NOC(=O)c2cccc3ccccc23)c2ccccc21 | nt | nt | nt | nt | -3 | nt | nt | nt
Nc1c(C(=O)Nc2ccc(Cl)cc2)sc2nc(N3CCOCC3)c3c(c12)CCCC3 | 2 | 15 | -1 | -2 | 8 | 37* | -3 | -2
O=C(CN1C(=O)c2cccc3cccc(c23)C1=O)N1CCOCC1 | 1 | 0 | 2 | -3 | -6 | 29* | 46* | 39*
Cn1ccc2c(-c3ccc(C(N)=O)cc3)cc3c(c21)C1CCC3C1 (centres undefined) | nt | nt | nt | 0 | nt | 53* | 113* | 103*
CCC(=NNc1ccc([N+](=O)[O-])cc1[N+](=O)[O-])c1ccc(O)cc1 | nt | nt | nt | nt | 19 | nt | nt | nt
CCc1nnc(SCc2cn3c(C)cc(C)nc3n2)n1N | -5 | -5 | 6 | -1 | -4 | 39* | 45* | 53*
Cc1ccc(CNC(=O)c2ccccc2NS(C)(=O)=O)cc1 | 2 | 1 | -1 | -3 | nt | 38* | + | +
CCCNC(=O)N1C2CCC1C(C(=O)OC)=C(c1ccc(F)cc1OCc1ccccc1)C2 (centres undefined) | nt | nt | nt | nt | 3 | nt | nt | nt
Cc1cc(OCC(=O)N2CCN(c3cccc(Cl)c3)CC2)c2c(C)c(C)c(=O)oc2c1 | 2 | 7 | -4 | -5 | -3 | 2 | nt | nt
Cc1cc(C)cc(N2CC(O)=C(c3nc4ccccc4c(=O)[nH]3)C2=N)c1 | -2 | 6 | -1 | -7 | -2 | 34* | 3 | 0
Brc1ccc(C=Nn2cnnc2)s1 | nt | nt | nt | nt | 8 | nt | nt | nt
COc1cccc(-c2c(-c3cc(OC)cc(OC)c3)n(C)c3ccc(-c4ccc5[nH]ccc5c4)cc23)c1 | 1 | 24 | 1 | -2 | 18 | 42* | + | +
SMILES | UGM FP inh | GDH-TPI counter-1 | Rv3671c inh | FadD28 binding | Mtb hypoxia inh | FBA Mtb inh | Mtb FBA inh conf | GDH-TPI counter-2
CSCCC(NC(=O)Nc1cccc(C(F)(F)F)c1)C(=O)O (centres undefined) | nt | nt | nt | nt | -2 | nt | nt | nt
COc1ccc(CNC(=O)c2ccc3nccnc3c2)cc1 | -1 | 8 | 3 | -1 | 9 | 3 | nt | nt
COCCCn1c(=N)c(C(=O)NCc2ccc3c(c2)OCO3)cc2c(=O)n3ccccc3nc21 | 1 | 1 | 0 | -2 | 3 | 7 | nt | nt
Cc1oc2cc(O)ccc2c(=O)c1-c1cnn(-c2ccccc2)c1 | 1 | 14 | -16 | -3 | nt | 41* | + | +
O=C(O)c1cc2nccc(-c3ccco3)n2n1 | 1 | 36* | 4 | -2 | 13 | 32* | 122* | 98*
CCOC(=O)C1C2COc3ccccc3C2N2C(=O)c3ccccc3NC(=O)[C@@]12C (some centres undefined) | nt | nt | nt | nt | 2 | nt | nt | nt
COc1ccc(-n2c(C)nn(C)c2=O)cc1 | 1 | 7 | -2 | 0 | -1 | -3 | nt | nt
NC(=O)C1CCCNc2c(F)cc([N+](=O)[O-])cc2C(=O)NC(CO)C(=O)NC(Cc2ccc(O)cc2)C(=O)N1 (centres undefined) | nt | nt | nt | nt | 2 | nt | nt | nt
CNc1ccccc1C(=O)OCC(=O)N1CCN(c2ccc(OC)cc2)CC1 | -2 | 5 | -2 | -2 | nt | 73* | 0 | -5
CNc1ccc2ncc(-c3ccccc3NC(C)=O)n2n1 | nt | 7 | nt | 0 | nt | 47* | 0 | -4
COc1cccc(C2NC(=S)NC3=C2CCc2ccccc23)c1 (centres undefined) | 4 | 9 | -3 | 0 | 8 | 1 | nt | nt
CC(=O)Nc1ccccc1NS(=O)(=O)c1cccc([N+](=O)[O-])c1 | 0 | 5 | 5 | 1 | 7 | 99* | + | 175*
FC(F)(F)c1ccc(CN2CC3C(c4ccc(Cl)nc4)C4(c5cccnc5)CC3(C4)C2c2ccccc2)cc1 (centres undefined) | nt | nt | nt | nt | -13 | nt | nt | nt
O=C1CSC(=NN=Cc2ccccc2Cl)N1CC1CC1 | nt | nt | nt | nt | 0 | nt | nt | nt
CCN(CC)Cc1c[nH]c2ccccc12 | 4 | 12 | -4 | 0 | nt | 1 | nt | nt

Source: PubChem BioAssay (several laboratories)
